# The source made the active and inactive calls. Rule for the calls: active = hit-call score of the fitted dose curve at least 0.9, where 1 is the maximum; inactive = score below 0.9.
# Assays:
# Settings in all cases: mRNA level, 48 h; actives raise or lower the signal
# [1] = read-out: Glutathione S-Transferase (GSTA2), GSTA2 (gene 2939); assay: LTEA_HepaRG_GSTA2: Life Technologies and Expression Analysis (LTEA) Assay for Glutathione S-Transferase (GSTA2) using HepaRG (AID 2283497)
# How it was run: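 Human HepaRG cells, plated 48 h, then exposed in serum-free induction medium for 48 h to eight half-log concentrations up to 100 uM in 0.5% DMSO, duplicate. GSTA2 mRNA by qRT-PCR, normalized to ACTB/GAPDH/POLR2A; bidirectional fit versus DMSO.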
# [2] = read-out: Glutamate-cysteine ligase catalytic (GCLC), GCLC (gene 2729); assay: LTEA_HepaRG_GCLC: Life Technologies and Expression Analysis (LTEA) Assay for Glutamate-cysteine ligase catalytic (GCLC) using HepaRG (AID 2283498)
# How it was run: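 Differentiated human HepaRG cells, plated 48 h then switched to serum-free induction medium, were exposed in duplicate for 48 h to 8 half-log concentrations topping at 100 uM in 0.5% DMSO. GCLC mRNA was quantified by qRT-PCR against ACTB, GAPDH and POLR2A.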
# [3] = read-out: growth arrest and DNA damage 45 (GADD45G), GADD45G (gene 10912); assay: LTEA_HepaRG_GADD45G: Life Technologies and Expression Analysis (LTEA) Assay for growth arrest and DNA damage 45 (GADD45G) using HepaRG (AID 2283499)
# How it was run: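 Gain or loss of GADD45G mRNA, quantified by TaqMan qRT-PCR against three housekeeping genes, is fitted in both directions relative to 0.5% DMSO. Human HepaRG cultures receive test chemical for 48 h at up to 100 uM.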
# [4] = read-out: Glutathione S-transferase M3 (GSTM3), GSTM3 (gene 2947); assay: LTEA_HepaRG_GSTM3: Life Technologies and Expression Analysis (LTEA) Assay for Glutathione S-transferase M3 (GSTM3) using HepaRG (AID 2283501)
# How it was run: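 HepaRG, plated 48 h, then serum-free induction medium; test chemical 48 h, duplicate; 100 uM top, half-log x8, 0.5% DMSO. Read-out: GSTM3 mRNA (TaqMan qRT-PCR, Fluidigm array). Bidirectional fit vs DMSO.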
# [5] = read-out: Heat shock 70 kDa protein 1 (HSPA1A), gene 3303; assay: LTEA_HepaRG_HSPA1A: Life Technologies and Expression Analysis (LTEA) Assay for Heat shock 70 kDa protein 1 (HSPA1A) using HepaRG (AID 2283502)
# How it was run: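 HSPA1A induction in human HepaRG liver cells is measured after 48 h of chemical treatment (100 uM maximum, 0.5% DMSO vehicle). Expression comes from qRT-PCR normalized to endogenous controls.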
# [6] = read-out: Hypoxia-inducible factor 1-alpha (Homo sapiens) (UniProt Q16665); assay: LTEA_HepaRG_HIF1A: Life Technologies and Expression Analysis (LTEA) Assay for Hypoxia-inducible factor 1 (HIF1A) Trancription factor using HepaRG (AID 2283503);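 note: HIF1A transcript by TaqMan qRT-PCR normalized to ACTB GAPDH and POLR2A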
# How it was run: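 HepaRG, 48 h exposure, 8-pt half-log series from 100 uM, 0.5% DMSO vehicle, duplicates. Readout: HIF1A transcript by qRT-PCR (Fluidigm array), housekeeping-normalised. Bidirectional curve fit vs DMSO baseline.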
# HGF (gene 3082) = assay: LTEA_HepaRG_HGF: Life Technologies and Expression Analysis (LTEA) Assay for Hepatocyte Growth Facto (HGF) using HepaRG (AID 2283505)
# How it was run: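 Read-out is HGF transcript level by qRT-PCR, normalized to three housekeeping genes, fitted bidirectionally against 0.5% DMSO vehicle. Human HepaRG cells received test chemicals for 48 h at up to 100 uM.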
# [7] = read-out: Insulin Like Growth Factor 1 (IGF1), IGF1 (gene 3479); assay: LTEA_HepaRG_IGF1: Life Technologies and Expression Analysis (LTEA) Assay for Insulin Like Growth Factor 1 (IGF1) using HepaRG (AID 2283506)
# How it was run: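 Using human HepaRG liver cells, IGF1 transcript induction or suppression is measured 48 h after dosing across eight concentrations capped at 100 uM. Values derive from bidirectional concentration-response fitting with DMSO as baseline.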
# [8] = read-out: Glutamate-cysteine ligase regulatory (GCLM), GCLM (gene 2730); assay: LTEA_HepaRG_GCLM: Life Technologies and Expression Analysis (LTEA) Assay for Glutamate-cysteine ligase regulatory (GCLM) using HepaRG (AID 2283500)
# How it was run: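 Human liver HepaRG cultures receive test chemicals for 48 hours at up to 100 uM in 0.5% DMSO. GCLM expression is measured by qRT-PCR and analysed for increases or decreases against vehicle.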
# [9] = read-out: 3-Hydroxy-3-Methylglutaryl-CoA Synthase 2 (HMGCS2), HMGCS2 (gene 3158); assay: LTEA_HepaRG_HMGCS2: Life Technologies and Expression Analysis (LTEA) Assay for 3-Hydroxy-3-Methylglutaryl-CoA Synthase 2 (HMGCS2) using HepaRG (AID 2283504)
# How it was run: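 HepaRG, plated 48 h then switched to serum-free induction media; cmpd 8-pt, max 100 uM, 1/2-log, 0.5% DMSO, n=2, 48 h. HMGCS2 mRNA by Fluidigm TaqMan qRT-PCR, ACTB/GAPDH/POLR2A norm; bidirectional fit vs DMSO.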
# Hypoxia-inducible factor 1-alpha (Homo sapiens), sequence (Q16665 whole entry, looked up): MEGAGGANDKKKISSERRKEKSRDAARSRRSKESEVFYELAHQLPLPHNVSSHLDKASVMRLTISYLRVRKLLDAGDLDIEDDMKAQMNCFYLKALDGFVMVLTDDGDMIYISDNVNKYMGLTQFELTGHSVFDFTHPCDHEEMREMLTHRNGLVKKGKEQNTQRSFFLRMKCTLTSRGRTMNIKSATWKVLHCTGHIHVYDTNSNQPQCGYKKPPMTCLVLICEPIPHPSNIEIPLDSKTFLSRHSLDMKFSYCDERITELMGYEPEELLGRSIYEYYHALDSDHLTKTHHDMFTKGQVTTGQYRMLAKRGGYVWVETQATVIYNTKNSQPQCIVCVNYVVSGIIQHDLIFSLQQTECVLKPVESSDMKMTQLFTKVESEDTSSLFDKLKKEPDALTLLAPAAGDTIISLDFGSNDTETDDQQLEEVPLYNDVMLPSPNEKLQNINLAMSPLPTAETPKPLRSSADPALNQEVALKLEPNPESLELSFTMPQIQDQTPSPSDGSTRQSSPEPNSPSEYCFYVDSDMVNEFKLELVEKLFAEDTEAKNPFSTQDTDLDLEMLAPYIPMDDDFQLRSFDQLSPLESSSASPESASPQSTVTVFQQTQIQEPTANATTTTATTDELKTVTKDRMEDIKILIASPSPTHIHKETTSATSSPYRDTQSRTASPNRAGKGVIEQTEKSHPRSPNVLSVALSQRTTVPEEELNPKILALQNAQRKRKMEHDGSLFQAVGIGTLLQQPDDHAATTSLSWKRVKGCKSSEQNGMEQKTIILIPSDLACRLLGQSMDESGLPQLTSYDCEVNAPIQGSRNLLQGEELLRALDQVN
structure (smiles),measurement,setting,value
CCN(CC)C(=O)c1cccc(C)c1,outcome,[1],inactive
same,outcome,[2],inactive
same,outcome,[3],inactive
same,outcome,[4],inactive
same,outcome,[5],inactive
same,outcome,[6],inactive
same,outcome,HGF (gene 3082),inactive
same,AC50,[7],13.1 µM (active)
CC(=O)S[C@@H]1CC2=CC(=O)CC[C@]2(C)[C@H]2CC[C@@]3(C)[C@@H](CC[C@@]34CCC(=O)O4)[C@H]12,AC50,[1],69.5 µM (active)
same,AC50,[2],50 µM (active)
same,AC50,[3],32.7 µM (active)
same,outcome,[8],inactive
same,outcome,[4],inactive
same,outcome,[5],inactive
same,outcome,[6],inactive
same,outcome,HGF (gene 3082),inactive
C#C[C@]1(O)CC[C@H]2[C@@H]3CCC4=CC(=O)CC[C@@H]4[C@H]3CC[C@@]21CC,outcome,[1],inactive
same,outcome,[2],inactive
same,outcome,[3],inactive
same,outcome,[8],inactive
same,outcome,[4],inactive
same,outcome,[5],inactive
same,outcome,[6],inactive
same,outcome,HGF (gene 3082),inactive
C#CCOC(=O)[C@@H](C)Oc1ccc(Oc2ncc(Cl)cc2F)cc1,outcome,[1],inactive
same,outcome,[2],inactive
same,outcome,[3],inactive
same,outcome,[8],inactive
same,outcome,[4],inactive
same,outcome,[5],inactive
same,outcome,[6],inactive
same,outcome,HGF (gene 3082),inactive
CSC(=O)c1cccc2nnsc12,outcome,[1],inactive
same,outcome,[2],inactive
same,outcome,[3],inactive
same,outcome,[8],inactive
same,outcome,[4],inactive
same,outcome,[5],inactive
same,outcome,[6],inactive
same,outcome,HGF (gene 3082),inactive
CCCCCOC(=O)COc1cc(N2C(=O)C3=C(CCCC3)C2=O)c(F)cc1Cl,outcome,[1],inactive
same,outcome,[2],inactive
same,outcome,[3],inactive
same,outcome,[8],inactive
same,outcome,[4],inactive
same,outcome,[5],inactive
same,outcome,[6],inactive
same,outcome,HGF (gene 3082),inactive
same,outcome,[7],inactive
CCCCOCCOCCOCc1cc2c(cc1CCC)OCO2,outcome,[1],inactive
same,outcome,[2],inactive
same,AC50,[3],4.83 µM (active)
same,outcome,[8],inactive
same,outcome,[4],inactive
same,AC50,[5],7.35 µM (active)
same,outcome,[6],inactive
same,outcome,HGF (gene 3082),inactive
same,AC50,[7],21.3 µM (active)
CC(C)(C)[C@@H](O)[C@@H](Cc1ccc(Cl)cc1)n1cncn1,outcome,[1],inactive
same,outcome,[2],inactive
same,outcome,[3],inactive
same,outcome,[8],inactive
same,outcome,[4],inactive
same,outcome,[6],inactive
same,outcome,[9],inactive
same,outcome,HGF (gene 3082),inactive
CC(C)CCCCCCc1ccc(O)cc1,outcome,[1],inactive
same,outcome,[2],inactive
same,outcome,[3],inactive
same,outcome,[8],inactive
same,outcome,[4],inactive
same,outcome,[5],inactive
same,outcome,[6],inactive
same,outcome,HGF (gene 3082),inactive
O=C(O)C1(C(=O)Nc2ccc(Cl)cc2Cl)CC1,AC50,[1],48.8 µM (active)
same,AC50,[2],50 µM (active)
same,AC50,[3],90.1 µM (active)
same,outcome,[8],inactive
same,outcome,[4],inactive
same,outcome,[5],inactive
same,AC50,[6],50 µM (active)
same,outcome,HGF (gene 3082),inactive
c1ccc(Nc2ccccc2)cc1,outcome,[1],inactive
same,outcome,[2],inactive
same,outcome,[3],inactive
same,outcome,[8],inactive
same,outcome,[4],inactive
same,outcome,[5],inactive
same,outcome,[6],inactive
same,outcome,HGF (gene 3082),inactive
Cc1nn(C)c(Oc2ccccc2)c1C=NOCc1ccc(C(=O)OC(C)(C)C)cc1,AC50,[1],30.4 µM (active)
same,outcome,[2],inactive
same,AC50,[3],3.1 µM (active)
same,AC50,[8],17.6 µM (active)
same,AC50,[4],3 µM (active)
same,AC50,[5],1.57 µM (active)
same,outcome,[6],inactive
same,AC50,HGF (gene 3082),86.6 µM (active)
same,AC50,[7],3.22 µM (active)
O=C(Nc1ccc([N+](=O)[O-])cc1Cl)c1cc(Cl)ccc1O,AC50,[1],2.84 µM (active)
same,AC50,[2],4.26 µM (active)
same,outcome,[3],inactive
same,outcome,[8],inactive
same,AC50,[4],25 µM (active)
same,outcome,[5],inactive
same,AC50,HGF (gene 3082),2.98 µM (active)
same,AC50,[7],3.59 µM (active)
N#CSCSc1nc2ccccc2s1,AC50,[1],86 µM (active)
same,outcome,[2],inactive
same,outcome,[3],inactive
same,outcome,[8],inactive
same,outcome,[4],inactive
same,outcome,[5],inactive
same,outcome,[6],inactive
same,outcome,HGF (gene 3082),inactive
COC(=O)c1ccc(I)cc1S(=O)(=O)NC(=O)Nc1nc(C)nc(OC)n1,outcome,[1],inactive
same,outcome,[2],inactive
same,outcome,[3],inactive
same,outcome,[8],inactive
same,outcome,[4],inactive
same,outcome,[5],inactive
same,outcome,HGF (gene 3082),inactive
COC(=O)CSc1cc(N=c2sc(=O)n3n2CCCC3)c(F)cc1Cl,outcome,[1],inactive
same,outcome,[2],inactive
same,outcome,[3],inactive
same,outcome,[8],inactive
same,outcome,[4],inactive
same,outcome,[5],inactive
same,outcome,[6],inactive
same,outcome,HGF (gene 3082),inactive
CCOC(=O)c1ccc(O)cc1,outcome,[1],inactive
same,outcome,[2],inactive
same,outcome,[3],inactive
same,outcome,[8],inactive
same,outcome,[4],inactive
same,outcome,[5],inactive
same,outcome,[6],inactive
same,outcome,HGF (gene 3082),inactive
C=CCOC(Cn1ccnc1)c1ccc(Cl)cc1Cl (centres undefined),AC50,[2],88.7 µM (active)
same,AC50,[3],91.6 µM (active)
same,outcome,[8],inactive
same,outcome,[4],inactive
same,outcome,[5],inactive
same,AC50,[6],79.6 µM (active)
same,AC50,[9],32.4 µM (active)
same,outcome,HGF (gene 3082),inactive
same,AC50,[7],18.3 µM (active)
CCOC(=O)COc1cc(-n2ncc(C(F)(F)F)c(C)c2=O)c(F)cc1Cl,outcome,[1],inactive
same,outcome,[2],inactive
same,outcome,[3],inactive
same,outcome,[8],inactive
same,outcome,[4],inactive
same,outcome,[5],inactive
same,outcome,[6],inactive
same,outcome,HGF (gene 3082),inactive
CN(C)C(=O)Nc1ccc(Cl)c(Cl)c1,AC50,[1],50 µM (active)
same,AC50,[2],35.8 µM (active)
same,outcome,[3],inactive
same,AC50,[8],50 µM (active)
same,outcome,[4],inactive
same,outcome,[5],inactive
same,outcome,[6],inactive
same,outcome,HGF (gene 3082),inactive
CCOC(=O)C(C)Oc1ccc(Oc2nc3ccc(Cl)cc3o2)cc1 (centres undefined),AC50,[1],38.3 µM (active)
same,outcome,[2],inactive
same,outcome,[3],inactive
same,outcome,[8],inactive
same,outcome,[4],inactive
same,outcome,[5],inactive
same,outcome,[6],inactive
same,outcome,HGF (gene 3082),inactive
same,AC50,[7],20.2 µM (active)
CCOC(=O)NCCOc1ccc(Oc2ccccc2)cc1,AC50,[1],88.5 µM (active)
same,outcome,[2],inactive
same,AC50,[3],73.5 µM (active)
same,AC50,[8],82.4 µM (active)
same,outcome,[4],inactive
same,outcome,[5],inactive
same,outcome,[6],inactive
same,outcome,HGF (gene 3082),inactive
same,AC50,[7],89.5 µM (active)
CCCN(CCC)C(=O)SCC,outcome,[1],inactive
same,outcome,[2],inactive
same,outcome,[3],inactive
same,outcome,[8],inactive
same,outcome,[4],inactive
same,outcome,[5],inactive
same,outcome,[6],inactive
same,outcome,HGF (gene 3082),inactive
same,outcome,[7],inactive
CCCCC(CC)CN1C(=O)C2C3C=CC(C3)C2C1=O (centres undefined),AC50,[1],79.5 µM (active)
same,outcome,[2],inactive
same,AC50,[3],50 µM (active)
same,AC50,[8],50 µM (active)
same,outcome,[4],inactive
same,outcome,[5],inactive
same,outcome,[6],inactive
same,outcome,HGF (gene 3082),inactive
same,AC50,[7],50 µM (active)
Oc1ccc(C(c2ccc(O)cc2)C(Cl)(Cl)Cl)cc1,AC50,[1],78.2 µM (active)
same,AC50,[2],77.2 µM (active)
same,AC50,[3],78.9 µM (active)
same,outcome,[8],inactive
same,outcome,[4],inactive
same,AC50,[5],94.5 µM (active)
same,AC50,[6],79.5 µM (active)
same,AC50,HGF (gene 3082),83.7 µM (active)
CC(=O)[C@H]1CC[C@H]2[C@@H]3CCC4=CC(=O)CC[C@]4(C)[C@H]3CC[C@]12C,AC50,[1],34.5 µM (active)
same,AC50,[2],91.1 µM (active)
same,AC50,[3],23 µM (active)
same,outcome,[8],inactive
same,AC50,[4],93.1 µM (active)
same,AC50,[5],70.2 µM (active)
same,AC50,[9],29.2 µM (active)
same,AC50,HGF (gene 3082),85.4 µM (active)
O=C(c1ccccc1)C1CCCCC1,outcome,[1],inactive
same,outcome,[2],inactive
same,outcome,[3],inactive
same,outcome,[8],inactive
same,outcome,[4],inactive
same,outcome,[5],inactive
same,outcome,[6],inactive
same,outcome,HGF (gene 3082),inactive
same,outcome,[7],inactive

# Source: PubChem BioAssay (EPA / NIEHS)
